Laboratory results published in PubChem BioAssay AID1159580 (chemical genetic matrix, 2015).
Where “and” joins values, the source holds several entries; their conditions need not be identical. Equal values may be shown once. In all, about 5,500 compounds went through this assay and about 2,000 (36%) were called active. Not shown: some 18% with an inconclusive outcome. No stated cut-off is given here; in the data, active means normalized growth mostly below about 0.91 (no sharp cut-off); inconclusive means no clear call, values can overlap the other calls; inactive means mostly above about 0.92. This is one part of the list.

Experiment: chemical genetic growth profiling, strain panel (AID 1159580);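 further: tested at 20 µM; growth read once vehicle control cultures reached saturation at 30 °C; 1 = growth at the plate median or of vehicle wells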
Conditions: growth OD

Measured: normalized growth

CCN(CCCCOC(=O)c1ccc(OC)c(OC)c1)C(C)Cc1ccc(OC)cc1 (configuration not stated)
inactive: S. cerevisiae deletion strains, locus YAL013W, strain DEP1, stronger effect = lower value 0.982 | S. cerevisiae deletion strains, locus YBR021W, strain FUR4, stronger effect = lower value 0.989 | S. cerevisiae deletion strains, locus YBR229C, strain ROT2, stronger effect = lower value 0.95 | S. cerevisiae deletion strains, locus YCL029C, strain bik1, stronger effect = lower value 0.99 | S. cerevisiae deletion strains, locus YDL035C, strain GPR1, stronger effect = lower value 0.972 | S. cerevisiae deletion strains, locus YDL074C, strain BRE1, stronger effect = lower value 0.987 | S. cerevisiae deletion strains, locus YDL101C, strain DUN1, stronger effect = lower value 0.988 | S. cerevisiae deletion strains, locus YDL134C, strain PPH21, stronger effect = lower value 0.988 | S. cerevisiae deletion strains, locus YDL185W, strain tfp1, stronger effect = lower value 0.991 | S. cerevisiae deletion strains, locus YDL192W, strain arf1, stronger effect = lower value 0.982 | S. cerevisiae deletion strains, locus YDR101C, strain arx1, stronger effect = lower value 0.995 | S. cerevisiae deletion strains, locus YDR150W, strain NUM1, stronger effect = lower value 0.96 | S. cerevisiae deletion strains, locus YDR162C, strain NBP2, stronger effect = lower value 0.977 | S. cerevisiae deletion strains, locus YDR318W, strain mcm21, stronger effect = lower value 0.999 | S. cerevisiae deletion strains, locus YDR388W, stronger effect = lower value 0.998 | S. cerevisiae deletion strains, locus YDR502C, strain sam2, stronger effect = lower value 0.98 | S. cerevisiae deletion strains, locus YEL061C, strain CIN8, stronger effect = lower value 0.979 | S. cerevisiae deletion strains, locus YER110C, stronger effect = lower value 0.963 | S. cerevisiae deletion strains, locus YER155C, strain BEM2, stronger effect = lower value 0.999 | S. cerevisiae deletion strains, locus YER167W, strain BCK2, stronger effect = lower value 0.989 | S. cerevisiae deletion strains, locus YGL078C, strain dbp3, stronger effect = lower value 0.997 | S. cerevisiae deletion strains, locus YGL086W, strain mad1, stronger effect = lower value 0.965 | S. cerevisiae deletion strains, locus YGL248W, strain PDE1, stronger effect = lower value 0.98 | S. cerevisiae deletion strains, locus YGR078C, strain PAC10, stronger effect = lower value 0.995 | S. cerevisiae deletion strains, locus YGR135W, strain pre9, stronger effect = lower value 1.02 | S. cerevisiae deletion strains, locus YGR229C, strain SMI1, stronger effect = lower value 0.978 | S. cerevisiae deletion strains, locus YGR252W, strain gcn5, stronger effect = lower value 0.937 | S. cerevisiae deletion strains, locus YHR030C, strain SLT2, stronger effect = lower value 0.989 and 0.965 | S. cerevisiae deletion strains, locus YHR079C, strain IRE1 (second series), stronger effect = lower value 0.992 | S. cerevisiae deletion strains, locus YHR079C, strain IRE1, stronger effect = lower value 0.956 | S. cerevisiae deletion strains, locus YHR094C, strain hxt1, stronger effect = lower value 0.989 | S. cerevisiae deletion strains, locus YHR129C, strain ARP1, stronger effect = lower value 0.993 | S. cerevisiae deletion strains, locus YHR200W, strain rpn10, stronger effect = lower value 0.992 | S. cerevisiae deletion strains, locus YIL066C, strain RNR3, stronger effect = lower value 0.968 | S. cerevisiae deletion strains, locus YIL073C, strain SPO22, stronger effect = lower value 0.986 | S. cerevisiae deletion strains, locus YIL125W, strain kgd1, stronger effect = lower value 0.985 | S. cerevisiae deletion strains, locus YIR030C, strain dcg1, stronger effect = lower value 0.978 | S. cerevisiae deletion strains, locus YJL095W, strain BCK1, stronger effect = lower value 1.03 and 0.98 | S. cerevisiae deletion strains, locus YJL134W, strain LCB3, stronger effect = lower value 0.979 | S. cerevisiae deletion strains, locus YJL168C, strain set2, stronger effect = lower value 0.995 | S. cerevisiae deletion strains, locus YJL187C, strain SWE1 (second series), stronger effect = lower value 1 | S. cerevisiae deletion strains, locus YJR043C, strain POL32, stronger effect = lower value 1.01 | S. cerevisiae deletion strains, locus YJR066W, strain TOR1, stronger effect = lower value 0.913 | S. cerevisiae deletion strains, locus YJR075W, strain HOC1, stronger effect = lower value 0.98 | S. cerevisiae deletion strains, locus YKL009W, strain mrt4, stronger effect = lower value 0.95 | S. cerevisiae deletion strains, locus YKL068W, stronger effect = lower value 0.998 | S. cerevisiae deletion strains, locus YKL085W, strain MDH1 (second series), stronger effect = lower value 0.987 | S. cerevisiae deletion strains, locus YKL085W, strain MDH1, stronger effect = lower value 0.987 | S. cerevisiae deletion strains, locus YKL190W, strain CNB1, stronger effect = lower value 0.99 | S. cerevisiae deletion strains, locus YKR001C, strain vps1, stronger effect = lower value 0.988 | S. cerevisiae deletion strains, locus YLR039C, strain RIC1, stronger effect = lower value 0.983 | S. cerevisiae deletion strains, locus YLR058C, strain SHM2, stronger effect = lower value 0.967 | S. cerevisiae deletion strains, locus YLR102C, strain apc9, stronger effect = lower value 0.993 | S. cerevisiae deletion strains, locus YLR113W, strain HOG1, stronger effect = lower value 0.956 | S. cerevisiae deletion strains, locus YLR262C, strain YPT6, stronger effect = lower value 0.937 | S. cerevisiae deletion strains, locus YLR268W, strain sec22, stronger effect = lower value 1.07 | S. cerevisiae deletion strains, locus YLR330W, strain CHS5, stronger effect = lower value 0.977 | S. cerevisiae deletion strains, locus YLR342W, strain FKS1 (second series), stronger effect = lower value 0.985 | S. cerevisiae deletion strains, locus YLR371W, strain rom2, stronger effect = lower value 0.972 | S. cerevisiae deletion strains, locus YLR418C, strain cdc73, stronger effect = lower value 0.956 | S. cerevisiae deletion strains, locus YML016C, strain PPZ1, stronger effect = lower value 0.978 | S. cerevisiae deletion strains, locus YML032C, strain rad52, stronger effect = lower value 1 | S. cerevisiae deletion strains, locus YML124C, strain tub3, stronger effect = lower value 0.985 | S. cerevisiae deletion strains, locus YMR078C, strain ctf18, stronger effect = lower value 0.987 | S. cerevisiae deletion strains, locus YMR223W, strain ubp8, stronger effect = lower value 0.971 | S. cerevisiae deletion strains, locus YMR263W, strain SAP30, stronger effect = lower value 0.978 | S. cerevisiae deletion strains, locus YMR307W, strain GAS1, stronger effect = lower value 1.01 | S. cerevisiae deletion strains, locus YNL067W, strain RPL9B, stronger effect = lower value 1.01 | S. cerevisiae deletion strains, locus YNL128W, strain TEP1, stronger effect = lower value 0.968 | S. cerevisiae deletion strains, locus YNL153C, strain GIM3, stronger effect = lower value 1 | S. cerevisiae deletion strains, locus YNL183C, strain NPR1, stronger effect = lower value 0.9 | S. cerevisiae deletion strains, locus YNL233W, strain BNI4, stronger effect = lower value 0.996 | S. cerevisiae deletion strains, locus YNL250W, strain rad50, stronger effect = lower value 0.987 | S. cerevisiae deletion strains, locus YNL271C, strain bni1, stronger effect = lower value 0.999 | S. cerevisiae deletion strains, locus YNL298W, strain CLA4, stronger effect = lower value 0.99 | S. cerevisiae deletion strains, locus YNL307C, strain MCK1, stronger effect = lower value 0.983 | S. cerevisiae deletion strains, locus YNL322C, strain KRE1, stronger effect = lower value 0.982 | S. cerevisiae deletion strains, locus YNR052C, strain pop2, stronger effect = lower value 1.01 | S. cerevisiae deletion strains, locus YOL006C, strain TOP1, stronger effect = lower value 0.966 | S. cerevisiae deletion strains, locus YOL012C, strain htz1 1.08 | S. cerevisiae deletion strains, locus YOL147C, strain pex11, stronger effect = lower value 0.987 | S. cerevisiae deletion strains, locus YOR061W, strain CKA2, stronger effect = lower value 0.974 | S. cerevisiae deletion strains, locus YOR069W, strain VPS5, stronger effect = lower value 0.986 | S. cerevisiae deletion strains, locus YOR136W, strain idh2, stronger effect = lower value 0.981 | S. cerevisiae deletion strains, locus YOR144C, strain elg1, stronger effect = lower value 0.991 | S. cerevisiae deletion strains, locus YOR184W, strain ser1, stronger effect = lower value 0.974 | S. cerevisiae deletion strains, locus YOR231W, strain MKK1, stronger effect = lower value 0.964 | S. cerevisiae deletion strains, locus YOR316C, strain cot1, stronger effect = lower value 0.992 | S. cerevisiae deletion strains, locus YPL055C, strain LGE1, stronger effect = lower value 0.963 | S. cerevisiae deletion strains, locus YPL241C, strain CIN2, stronger effect = lower value 0.989 | S. cerevisiae deletion strains, locus YPL256C, strain CLN2, stronger effect = lower value 0.961 | S. cerevisiae deletion strains, locus YPR119W, strain clb2, stronger effect = lower value 0.987 | S. cerevisiae deletion strains, locus YPR141C, strain kar3, stronger effect = lower value 0.979 | S. cerevisiae deletion strains, locus YPR163C, strain tif3, stronger effect = lower value 0.992 | S. cerevisiae deletion strains, locus YPR167C, strain met16, stronger effect = lower value 0.997 | S. cerevisiae deletion strains, strain wtn01, stronger effect = lower value 1.01 | S. cerevisiae strains, strain wild type, stronger effect = lower value 0.98
